AmpC no deterg: AmpC beta-lactamase inhibition without detergent | P00811 | AmpC nitrocefin hydrolysis, absorbance 480 nm, 0.0001% Triton | Potency, µM (titrated, usually from 57.1 µM), without a hit: top-dose activity change, negative = inhibition, usual class: inhibitors | 330,000 tested, 0.52% active | AID 485341;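 note: plate controls were no compound for no effect and no enzyme for full effect; nearly all actives have a fitted effect of over 20% in size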
Target sequence (P00811 whole entry, looked up): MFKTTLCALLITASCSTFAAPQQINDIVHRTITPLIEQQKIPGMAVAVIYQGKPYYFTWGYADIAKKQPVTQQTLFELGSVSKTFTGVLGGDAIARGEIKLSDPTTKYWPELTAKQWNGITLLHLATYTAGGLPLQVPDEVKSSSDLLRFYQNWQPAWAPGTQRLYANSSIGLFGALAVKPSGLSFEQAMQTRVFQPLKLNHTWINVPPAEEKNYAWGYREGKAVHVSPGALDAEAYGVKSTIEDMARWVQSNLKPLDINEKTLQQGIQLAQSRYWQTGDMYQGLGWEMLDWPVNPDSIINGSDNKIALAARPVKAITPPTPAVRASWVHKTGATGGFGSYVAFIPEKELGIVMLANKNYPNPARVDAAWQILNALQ
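AmpC (5.3 nM in the dispensed reagent) in 20 mM phosphate pH 7.0 with 0.01% (detergent screen) or 0.0001% Triton X-100 was preincubated with compounds for 15 min at room temperature. Nitrocefin was then added from an 800 uM solution, and hydrolysis was followed at 480 nm.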
FMDV inh: foot and mouth disease virus antiviral activity | FMDV antiviral cell-based qHTS | Potency, µM (highest dose often 57.9 µM), inactives show at the top dose activity change, negative = inhibition, actives largely listed as inhibitors | 410,000 tested, 1.2% active; calls by dose curve; tested in HEK293T cells; note: read-out not given here; nearly all actives have a fitted effect of over 45% in size
Sm TGR block: inhibitors of Schistosoma mansoni thioredoxin glutathione reductase | Q962Y6 | purified TGR, DTNB reduction, TNB absorbance 405 nm | Potency, µM (top dose mostly 114 µM), for inactives: top-dose activity change, negative = inhibition, usual class: inhibitors | 360,000 tested, 3% active | AID 485364; note: nearly all actives have a fitted effect of over 60% in size
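First, TGR (20 nM dispensed) and NADPH were mixed with compound. Second, a 15 min room-temperature incubation followed. Third, further NADPH and then DTNB were added to start the reaction. Finally, TNB absorbance was monitored kinetically.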
AmpC detergent: AmpC beta-lactamase inhibition with detergent present; Potency, µM (highest dose often 114 µM), inactives show at the top dose activity change, negative = inhibition, most hits filed as inhibitors; AmpC hydrolysis of nitrocefin, absorbance 480 nm, 0.01% Triton; 370,000 tested, 0.041% active; AID 485294; P00811;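 note: 0% = no-compound wells and -100% = no-enzyme wells; nearly all actives have a fitted effect of over 25% in size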
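20 mM phosphate pH 7.0 + 0.01% (detergent screen) or 0.0001% Triton X-100; 5.3 nM AmpC reagent; cpd preinc 15 min RT; nitrocefin (800 uM stock) to start; A480 q20 s × 4 min; Activity was normalised to no-enzyme and no-compound control wells.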
AMA1-RON2 inh: inhibitors of Plasmodium falciparum AMA1-RON2 interaction. 360,000 tested, 0.2% active. Potency, µM (titrated, usually from 58.2 µM), for the others: top-dose activity change, negative = inhibition, most hits filed as inhibitors. AID 720542. AlphaScreen AMA1-biotinylated RON2 peptide binding;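 note: 0% = vehicle wells and -100% = peptide control; nearly all actives have a fitted effect of over 45% in size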
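AMA1 (3D7) with his tag at 25 nM final met compounds first, then biotinylated RON2 peptide at 25 nM; detection used donor plus acceptor beads, 10 µg/mL apiece, read by AlphaScreen after 30 min at room temperature.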
* = called active by the depositor; ? = inconclusive; / = no result shown; [ ] = another dose, or the depositor's remark. Only some compounds are listed: those with a hit (about 4.1% of all), similar ones and a draw of the others. Unless noted, calls come from the whole dose curve; as a rule, active = well fitted curve in the direction sought with a large enough effect; inconclusive = small, poorly fitted or top-dose-only effect, or another doubt; inactive = no such curve, though single readings can be large; an effect the other way counts as inactive or inconclusive. Unless noted, % is set by controls: 0 for no effect and ±100 for the full control effect; potency is the fitted concentration of half-maximal effect.

SMILES	AmpC no deterg	FMDV inh	Sm TGR block	AmpC detergent	AMA1-RON2 inh
CCOc1ccc(C(=O)Nc2ccccc2OCc2cc(=O)n3ccccc3n2)cc1	/	1.7%	-5.8%	-3.8%	/
Cc1c(C#N)c(N)nc2c3c(sc12)NC(=O)CC3c1ccc(Cl)cc1 (stereo not given)	?	22.4µM*	-5.2%	-11.2%	-3.2%
Cc1oc(-c2ccccc2Cl)nc1Cn1c(SCc2cccc(F)c2)nc2cccnc21	/	-14.0%	-11.3%	13.1%	/
Cc1ccccc1CN1C(=O)c2ccccc2Sc2ccc(C(=O)NC(C)c3ccccc3)cc21 (stereo not given)	/	-7.6%	4.2%	-2.0%	/
CCOc1ccc(C(=O)NC(=S)Nc2cccnc2)cc1	-10.1%	26.7%	-2.8%	2.7%	2.6%
CCc1ccccc1N1C(=O)/C(=C/c2ccc(N3CCN(C)CC3)o2)C(=O)NC1=S	-15.1%	-18.3%	-10.5%	?	-2.2%
Cc1cccc(CNc2nc(-c3ccccc3CN(C)C)nc3ccccc23)c1	/	-26.9%	/	/	/
CCOc1c(C=C(C#N)C#N)c2ccccc2n1CC	-29.3%	?	28.2µM*	?	-4.5%
CC1CN(C(=O)COC(=O)c2ccc(N)c([N+](=O)[O-])c2)CC(C)O1 (stereo not given)	-6.8%	10.8%	0.3%	0.6%	-17.2%
Nc1ncnc(Sc2ncccn2)c1[N+](=O)[O-]	1.1%[2.29 µM]	31.6µM*	2.51µM*	-6.1%	88.3%
Cc1cccc(N(C(=O)C(F)(F)F)C(C(=O)NC2CCCCC2)c2cccs2)c1 (stereo not given)	-11.5%	32.3%	7.2%	-9.3%	12.4%
CCN(CC(=O)Nc1ccc(NC(C)=O)cc1)C(=O)/C=C/c1ccc(C)o1	-19.2%	3.4%	44.7µM*	2.3%	-7.5%
COC(=O)c1c(C)oc(C)c1S(=O)(=O)N1CCCCC1	-7.7%	3.3%	39.8µM*	4.6%	-21.5%
CC(=O)N1CCc2cc(C(=O)CN3CCN(c4ccccn4)CC3)ccc21	10.5%	-8.6%	35.5µM*	12.1%	-3.8%
CCN(CC)CCCn1c(=S)[nH]c2ccc(Cl)cc2c1=O	0.282µM*	3.8%	-31.9%	0.9%	2.9%
COc1ccccc1CNC(=O)C1(c2cccs2)CCOCC1	/	-15.9%	3.6%	1.0%	/
COc1cccc(/C=C2\Oc3ccc(O)cc3C2=O)c1O	-22.4%	11.2µM*	-17.4%	-6.2%	3.6%
CCOc1ccc(NC(=O)Cn2cc(C(=O)c3ccccc3)c(=O)c3cc4c(cc32)OCO4)cc1	/	-5.8%	-2.1%	2.0%	/
CN(C)c1ccc(C=C2C(=O)NC(=S)NC2=O)cc1[N+](=O)[O-]	-20.5%	39.8µM*	?	1.0%	-15.8%
O=C(Nc1cccc(C(F)(F)F)c1)c1cccnn1	-0.2%	-7.2%	89.1µM*	-8.7%	-2.7%
C=C(C(=O)c1ccccc1)C(C(=C)C(=O)c1ccccc1)c1ccc(OC)cc1	-25.9%	28.2µM*	3.3%	4.1%	-3.7%
COc1ccc(NC(=O)c2c(-c3ccc(C)cc3)nnc3ccccc23)cc1Cl	/	2.1%	-5.4%	1.2%	/
O=C(c1ccco1)N1CCN(c2ccc([N+](=O)[O-])cc2F)CC1	-8.6%	11.8%	35.5µM*	-13.4%	0.3%
O=C(/C(=N\Nc1ccccc1)Sc1nnnn1-c1ccccc1)c1ccccc1	1.12µM*	31.0%	-7.0%	?	-15.2%
Cc1c(C(=O)OC2CCC(C)CC2)[nH]c2c1C(=O)CC(c1ccc(N(C)C)cc1)C2 (stereo not given)	/	-16.6%	-3.0%	15.5%	/
SMILES	AmpC no deterg	FMDV inh	Sm TGR block	AmpC detergent	AMA1-RON2 inh
O=C(Nc1ccc(S(=O)(=O)N2CCOCC2)cc1)c1ccc(Cl)c([N+](=O)[O-])c1	/	-27.8%	/	/	8.4%
COc1ccccc1NC(=O)CSc1nc2ccccc2c(=O)n1C	0.8%	14.1µM*	0.4%	8.9%	-2.3%
CCOC(=O)C1CCCN(C(=O)c2nn(-c3ccc(C)cc3)c(=O)n(C)c2=O)C1 (stereo not given)	/	-14.0%	9.4%	22.6%	/
Cc1cc(C(=O)CCl)c(C)n1CCc1ccccc1	-5.0%[11.4 µM]	28.2µM*	8.91µM*	9.3%	?
Nn1cnnc1SCC(=O)Nc1ccc(C2CCCCC2)cc1	14.3%	/	-1.7%	5.6%	-6.3%
COc1cc(C2c3c(n[nH]c3C)C(=O)N2c2ccc(C)cc2)ccc1O (stereo not given)	-13.8%	0.0%	?	-17.1%	1.0%
O=C(C=Cc1ccco1)c1ccc2ccccc2c1	/	-12.7%	/	/	?
COc1cccc(C(=O)CC2c3c(c(Br)c4c(c3OC)OCO4)CCN2C)c1 (stereo not given)	/	8.4%	/	/	/
c1ccc(N2CCN(c3nnc(Cc4cccnc4)c4ccccc34)CC2)nc1	23.4%	10µM*	5.6%	0.4%	14.0%
CCn1c(SCC(=O)Nc2ccc3c(c2)OCO3)nc2c(c1=O)SC(C)C2 (stereo not given)	2.82µM*	-5.5%	-2.6%	-1.4%	-0.7%
COCc1ccc(CN2CCOc3c(cc(-c4cc(C)c5cccc(OC)c5n4)cc3OC)C2)o1	/	-11.3%	/	/	/
CCCCc1c(-c2ccccc2OC)ncn1CCc1cccc(OC)c1	/	22.4µM*	/	/	-2.3%
Cc1nc(S/C(C(=O)O)=C2/C(=O)Nc3ccccc32)n[nH]1	-36.7%	2.51µM*	-20.3%	-2.3%	-1.1%
Cc1ccc(NC(=O)Cn2cc3c(n2)CCCCC3)cc1	/	0.0%	-12.5%	3.9%	/
CN(CCOC(=O)c1ccco1)Cc1ccccc1	-21.8%	1.0%	0.4%	?	-3.6%
OC(C#CCN1CCOCC1)(c1ccccc1)C1CC1 (stereo not given)	-5.2%	13.9%	50.1µM*	-17.8%	-2.6%
O=C(NC1CC(=O)N(c2cccc(F)c2)C1)c1ccc(S(=O)(=O)N2CCCCC2)cc1 (stereo not given)	/	-9.5%	0.1%	0.5%	/
CC1(C)CC(=O)c2c(O)cc(OCC(=O)Nc3ccc(S(N)(=O)=O)cc3)cc2O1	-58.9%	?	-22.8%	?	6.6%
O=C(CCS(=O)(=O)c1ccc(Br)cc1)NCc1ccc(F)cc1	-4.6%	-10.4%	5.2%	-7.2%	6.1%
O=C1ON=C(c2ccccc2)/C1=C/c1ccc(OS(=O)(=O)c2ccccc2)cc1	-32.3%	31.6µM*	8.91µM*	-6.9%	-12.7%
CC(C)(C)c1ccc(S(=O)(=O)N[C@H]2CC[C@@H](n3cc(C(=O)N4CCCC4)nn3)CC2)cc1	/	-20.1%	/	/	/
CC(C)(C)C(=O)Nc1nc2c(s1)CN(Cc1ccccc1)CC2	7.4%	2.4%	25.1µM*	-8.8%	-10.7%

Source: PubChem BioAssay (National Center for Advancing Translational Sciences (NCATS))
